Results taken from PubChem BioAssay.
Entries with a potency or affinity are not part of this list. Active and inactive are the calls of the source. The rule behind the calls is not given here.

Assays:
[1] = A549 cell cytotoxicity, dose response, cytotoxicity control, plate reader, cherry-pick, antagonist series (AID 743412)
[2] = HepG2 cell cytotoxicity, dose response, cytotoxicity control, plate reader, cherry-pick, antagonist series (AID 743416)
[3] = molecular target: Melanocortin receptor 4 (Homo sapiens) (UniProt P32245); test: MC4R antagonists, dose response, counter-screen for LGR2 antagonist project, cell-based, plate reader, cherry pick (AID 743444)

SMILES | outcome [1] | outcome [2] | outcome [3]
c1nc(CCO[C@H]2CCCCO2)cc2cc3c(cc12)OCO3 | inactive | inactive | 
Cc1cccc(-n2ncc3c(N(C)C4CCCCC4)ncnc32)c1 | inactive | inactive | 
Cc1ccc(C(=O)CN2C(=O)c3ccccc3S2(=O)=O)cc1 | inactive | inactive | 
COc1ccc(-c2cc(C)nc3c(-c4ccccc4)cnn23)cc1 | inactive | inactive | 
c1ccc(-n2ncc3c(N4CCCCC4)ncnc32)cc1 | inactive | inactive | 
CCCCCc1ccc(-c2ccc(C(=O)O)cc2)nc1 | inactive | inactive | 
O=C(Nc1nc2c(s1)CCCC2)C1COc2ccccc2O1 (stereo unspecified) | inactive | inactive | 
O=C(Nc1ccc(N2CCN(C(=O)c3ccc(Cl)cc3)CC2)cc1)c1cc2ccccc2o1 | inactive | inactive | 
O=C(COc1ccc2ccccc2c1)Nc1nccs1 | inactive | inactive | 
C[C@H](CO)N1C[C@H](C)[C@H](CN(C)C(=O)Nc2ccc(F)cc2)OCCCC[C@H](C)Oc2ccc(NC(=O)C3CCCCC3)cc2C1=O | inactive | inactive | 
CN(C)c1ccc(-c2nc3cc(N)ccc3o2)cc1 | inactive | inactive | 
O=C(CN1CCOc2ccccc21)NCc1ccc(F)cc1 | inactive | inactive | 
O=C(CCCc1ccccc1)Nc1cccc(C(=O)O)c1 | inactive | inactive | 
FC(F)(F)c1cccc(CC2CN(Cc3ccccc3)Cc3ccccc3N2c2cc(Cl)cc(Cl)c2)c1 (stereo unspecified) | inactive | inactive | 
Cc1cc(C(=O)CSc2nnc(N)s2)c(C)n1Cc1cccs1 | inactive | inactive | 
COc1ccc(/C=C/C(=O)Nc2ccccc2C(=O)O)cc1OC | inactive | inactive | 
O=C(Nc1cccnc1)c1cc(-c2ccc3c(c2)OCO3)on1 | inactive | inactive | 
O=C(CN1C(=O)c2ccccc2S1(=O)=O)c1ccc2c(c1)OCCCO2 | inactive | inactive | 
COc1cc(SC)ccc1C(=O)Nc1ncc(C)s1 | inactive | inactive | 
O=C(c1cc(-c2ccc(Cl)cc2Cl)on1)N1CCOCC1 | inactive | inactive | 
COC(=O)c1ccc2nc(-c3cccc(N)c3)cn2c1 | inactive | inactive | 

SMILES | outcome [1] | outcome [2] | outcome [3]
C[C@H](CO)N1C[C@H](C)[C@H](CN(C)C(=O)Nc2cccc3ccccc23)OCCCC[C@H](C)Oc2ccc(NC(=O)NC3CCCCC3)cc2C1=O | inactive | inactive | 
Clc1ccc(OCc2nc(-c3ccccn3)no2)c(Br)c1 | inactive | inactive | 
Cc1ccc(-c2cc(C(=O)N3CCOCC3)no2)cc1 | inactive | inactive | 
Cc1cnc(NC(=O)c2ccc(OCC3CCCO3)cc2)s1 (stereo unspecified) | inactive | inactive | 
CCOC(=O)c1cn2nc(N3CCCCC3)ccc2n1 | inactive | inactive | 
COc1cc(NC(=O)c2cccs2)c(C(=O)OCC(=O)c2cc(C)n(-c3ccccc3)c2C)cc1OC | inactive | inactive | 
O=C1OCCC1Sc1nnc(-c2ccc(Cl)cc2Cl)o1 (stereo unspecified) | inactive | inactive | 
O=C(CN1C(=O)c2ccccc2S1(=O)=O)c1ccc(F)c(F)c1 | inactive | inactive | 
Cc1ccc(-c2nc(-c3ccncc3)no2)c(Cl)c1 | inactive | inactive | 
COc1cccc(-c2cc(C(=O)N3CCCCCC3)no2)c1 | inactive | inactive | 
Cc1csc(NC(=O)c2ccc(OCC3CCCO3)cc2)n1 (stereo unspecified) | inactive | inactive | 
Cc1ccccc1C(=O)Nc1nnc(-c2ccco2)s1 | inactive | inactive | 
Cc1nc2c(OCCC3CCCCC3)cccn2c1N(C)C(=O)CCC1CCCC1 | inactive | inactive | 
O=C(O)c1ccc(-c2noc(-c3ccccc3Cl)n2)cc1 | inactive | inactive | 
CC(C)Oc1ccc(CNC(=O)CC(c2ccccc2)c2cc(Cl)ccc2O)cc1 (stereo unspecified) | inactive | inactive | 
O=C(O)c1cccc(Nc2ccnc(Nc3cccc(C(=O)O)c3)n2)c1 | inactive | inactive | 
CCOc1ccc(C(=O)Nc2cccc(C(=O)O)c2C)cc1Cl | inactive | inactive | 
COc1cc(NC(=O)c2cccc3c(-c4cnn(C)c4)coc23)cc(OC)c1OC | inactive | inactive | 
Cc1ccc(C(=O)n2nc(-n3cccc3)c3c(C)cc(C)nc32)cc1 | inactive | inactive | 
Cc1ccnc(NC(=O)c2cccc(S(=O)(=O)N3CCN(c4ccccc4)CC3)c2)c1 | inactive | inactive | 
Cc1ccc(-c2nc(-c3ccccn3)no2)cc1[N+](=O)[O-] | inactive | inactive | 

SMILES | outcome [1] | outcome [2] | outcome [3]
Cc1ccc(C(=O)C2C(=O)C3CCC2C3)cc1 (stereo unspecified) | inactive | inactive | 
CN(c1ccccc1)S(=O)(=O)c1cccc(NC(=O)c2cc(=O)c3ccccc3o2)c1 | inactive | inactive | 
Cc1c(C)c2ccc(OCC(=O)Nc3nccs3)cc2oc1=O | inactive | inactive | 
O=C(Nc1cccc(C(=O)O)c1)Nc1ccccc1Cl | inactive | inactive | 
OC1CCC(Nc2ccn3nc(-c4cccc(OCc5ccccc5)c4)cc3n2)CC1 (stereo unspecified) | inactive | inactive | 
Cc1ccccc1S(=O)(=O)N1[C@H](C#N)[C@H](c2ccc(C#CC3CCCCC3)cc2)[C@H]1CO | inactive | inactive | 
COCCCNc1ccn2nc(-c3ccccc3)cc2n1 | inactive | inactive | 
CCOC(=O)c1cn2nc(N3CCCC3)ccc2n1 | inactive | inactive | 
COCCn1c(C)c(C)c2c(NCCc3ccccc3)ncnc21 | inactive | inactive | 
Cc1cc(C(=O)Nc2ccc(N3CCCCC3)cc2)no1 | inactive | inactive | 
Cc1ccc(C(=O)Nc2ccc3c(c2)OCCO3)c(Cl)c1 | inactive | inactive | 
Cn1cccc1C(=O)OCC(=O)Nc1ccc2c(c1)OCCO2 | inactive | inactive | 
C[C@@H]1CN([C@@H](C)CO)C(=O)c2cc(NS(=O)(=O)c3ccc(F)cc3)ccc2O[C@H]1CN(C)Cc1ccc(-c2ccccc2)cc1 | inactive | inactive | 
CN(C)c1ccc(C2NC(=O)c3ccccc3N2)cc1 (stereo unspecified) | inactive | inactive | 
Clc1ccc(-n2ncc3c(N4CCCC4)ncnc32)cc1 | inactive | inactive | 
Clc1ccccc1/C=C/c1nc(-c2ccccn2)no1 | inactive | inactive | 
Cc1cc(C(=O)COC(=O)C2CC2)c(C)n1-c1ccc(F)cc1 | inactive | inactive | 
CCCC(=O)N1CCCC(c2cc(C(=O)Nc3ccccc3)no2)C1 (stereo unspecified) | inactive | inactive | 
COc1ccc(OCC(=O)Nc2nccs2)cc1 | inactive | inactive | 
c1ccc(-n2cnnc2SCc2cn3cccnc3n2)cc1 | inactive | inactive | 
O=C(O)c1c2c(nc3ccccc13)/C(=C/c1ccc(O)cc1)CC2 | inactive | inactive | 

SMILES | outcome [1] | outcome [2] | outcome [3]
CCS(=O)(=O)N1Cc2ccccc2CC1C(=O)Nc1nc2ccccc2s1 (stereo unspecified) | inactive | inactive | 
CCCCN(CCCNC(=O)c1ccc2c(c1)NC(=O)CN2C)c1ccccc1 | inactive | inactive | 
COc1cc(SC)ccc1C(=O)Nc1ccc(Cl)cn1 | inactive | inactive | 
CC(C)Nc1ncnc2c1cnn2-c1ccc(Cl)cc1 | inactive | inactive | 
Cc1ccc(NC(=O)c2cnn(-c3ccccc3)c2C)cc1C | inactive | inactive | 
CSc1nc2ccc(NC(=O)c3ccccn3)cc2s1 | inactive | inactive | 
O=S(=O)(Nc1ccc(O)c2ccccc12)c1ccc(OC(F)(F)F)cc1 | inactive |  | inactive
COc1ccc(-c2nc(N)n(C(=O)c3cccs3)n2)cc1 | inactive | inactive | inactive
COc1ccc(S(=O)(=O)N2CCN(C(=O)c3ccc(C)o3)CC2)cc1 | inactive | inactive | inactive
Cc1noc(C)c1S(=O)(=O)Nc1cccc2c1O[C@H](CN(C)C(=O)Nc1ccc(F)cc1)[C@H](C)CN([C@H](C)CO)C2=O | inactive | inactive | inactive
C=CCn1c(SCC(=O)Nc2ncc(Cc3ccc(C)c(Cl)c3)s2)nnc1-c1ccncc1 | inactive | inactive | inactive
O=C(CC1CS(=O)(=O)CC1CC(=O)Nc1ccc2c(c1)OCCO2)Nc1ccc2c(c1)OCCO2 (stereo unspecified) | inactive | inactive | inactive
CC1CN(C(=O)c2cccc(S(=O)(=O)Nc3cc(Cl)ccc3Cl)c2)CC(C)O1 (stereo unspecified) | inactive | inactive | inactive
CCN(C(=O)COC(=O)C12CC3CC(CC(O)(C3)C1)C2)c1c(N)n(Cc2ccccc2)c(=O)[nH]c1=O | inactive | inactive | inactive
CCOC(=O)C(C)N1c2cccc3cccc(c23)S1(=O)=O (stereo unspecified) | inactive | inactive | inactive
CCCCC(=O)N(C)c1c(C)nc2ccc(C(=O)N3CCCCC3)cn12 | inactive | inactive | inactive
Cc1noc(C)c1S(=O)(=O)Nc1ccc2c(c1)C(=O)N([C@H](C)CO)C[C@H](C)[C@H](CN(C)C(=O)Nc1ccc(F)cc1)OCCCC[C@@H](C)O2 | inactive | inactive | inactive
C[C@H]1CCCCO[C@H](CN(C)C(=O)Nc2cccc3ccccc23)[C@@H](C)CN([C@@H](C)CO)C(=O)c2cc(NS(=O)(=O)c3cn(C)cn3)ccc2O1 | inactive | inactive | inactive
O=C(C[C@H]1CC[C@H](NS(=O)(=O)c2cccc(F)c2)[C@@H](CO)O1)N1CCCCC1 | inactive | inactive | inactive
